# From the supplement of paper PMC6555819
# Assays:
# Experiment in all cases: PBM binding z-score (relative to random genomic background probes); higher = stronger binding; sequences stand for … in GC…GCGATTGACAGCGTAGAATGAAGG
# [1] = tested on: PPARg:RXRa DBDmut IVT, anti-RXR (DBD mutation: RXRa K156A/R161A, NR concentration 270 nM, RXRa partner concentration 90 nM)
# How it was run: (§1)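 Antibodies against each partner of ligand-free nuclear receptor dimers (one per run) detected binding on custom Agilent 4×180K protein-binding microarrays after 1 h incubation. The double-stranded probes had 34-nt variable regions carrying direct-repeat seeds, single-nucleotide variants, half-site ablations and random human genomic background sequences. Binding z-scores, from regression-normalized fluorescence, use the random background probes as reference.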
# [2] = tested on: PPARg:RXRa IVT, anti-PPARg (NR concentration 270 nM, RXRa partner concentration 90 nM)
# How it was run: as §1
# [3] = tested on: PPARg DBDmut:RXRa IVT, anti-PPARg (DBD mutation: PPARg1 K132A/R137A, NR concentration 270 nM, RXRa partner concentration 90 nM)
# How it was run: as §1
# [4] = tested on: PPARg DBDmut IVT, anti-PPARg (DBD mutation: PPARg1 K132A/R137A, NR concentration 270 nM)
# How it was run: as §1
# [5] = tested on: PPARg homodimer (NR concentration 180 nM)
# How it was run: as §1
# [6] = tested on: PXR:RXRa (NR concentration 270 nM, RXRa partner concentration 90 nM)
# How it was run: as §1
# [7] = tested on: PXR homodimer (NR concentration 270 nM)
# How it was run: as §1
# [8] = tested on: RARa:RXR (NR concentration 270 nM, RXRa partner concentration 90 nM)
# How it was run: as §1
# [9] = tested on: RARa homodimer (NR concentration 270 nM)
# How it was run: as §1
# [10] = tested on: RARb:RXRa (NR concentration 270 nM, RXRa partner concentration 90 nM)
# How it was run: as §1
# [11] = tested on: RARb homodimer (NR concentration 270 nM)
# How it was run: as §1
# [12] = tested on: RARg:RXRa (NR concentration 270 nM, RXRa partner concentration 90 nM)
# How it was run: as §1
# [13] = tested on: RARg homodimer (NR concentration 270 nM)
# How it was run: as §1
# [14] = tested on: RXRa DBDmut IVT, anti-RXR (DBD mutation: RXRa K156A/R161A, NR concentration 90 nM)
# How it was run: as §1
# [15] = tested on: RXRa homodimer (NR concentration 180 nM)
# How it was run: as §1
# [16] = tested on: THRa:RXRa (NR concentration 90 nM, RXRa partner concentration 90 nM)
# How it was run: as §1
# [17] = tested on: THRa homodimer (NR concentration 90 nM)
# How it was run: as §1
# [18] = tested on: VDR homodimer (NR concentration 270 nM)
# How it was run: as §1
Sequence,PBM binding z-score [1],PBM binding z-score [2],PBM binding z-score [3],PBM binding z-score [4],PBM binding z-score [5],PBM binding z-score [6],PBM binding z-score [7],PBM binding z-score [8],PBM binding z-score [9],PBM binding z-score [10],PBM binding z-score [11],PBM binding z-score [12],PBM binding z-score [13],PBM binding z-score [14],PBM binding z-score [15],PBM binding z-score [16],PBM binding z-score [17],PBM binding z-score [18]
TCTTGTAGACCAAAGGTTAAGAAAGCCGAAGCCT,2.06,3.9,0.87,0.749,0.811,1.58,-0.8,2.39,-0.178,2.03,1.34,1.88,0.82,0.533,2.54,1.3,-0.878,-0.489
AGTCAAAGTTCACTAGGTAGCGTAAGATTCAGCT,1.37,3.4,0.246,0.621,2.62,4.12,2.83,3.01,1.33,4.68,3.47,4.95,5.68,4.01,3.68,1.66,-0.346,3.7
TCATATGGGTAAATGCTAGGTGAAAGTCCGATCT,2.91,2.07,0.703,0.469,-0.0354,0.217,-0.0586,0.519,-0.166,0.208,0.561,0.294,-0.0205,0.923,0.517,1.38,0.395,-0.156
TCATATAGGTATACAGGTGAAAGTCCGTAAGTTA,2.8,2.54,0.449,1.54,1.33,0.873,0.816,1.03,1.2,0.603,0.863,0.487,0.35,1.58,1.14,0.729,0.585,0.541
CAAACTAGGTCACCGGAAGGTCAAAGACCGCATG,8.27,8.78,2.33,1.54,7.7,5.6,1.46,7.13,2.64,5.2,5.49,8.28,7.5,1.49,6.27,4.46,2.95,2.59
CCTTACGGGTCACTAGGTTATAGCACGACGAGCG,4.54,5.69,1.5,0.896,2.59,2.84,-0.213,3.7,0.907,3.7,3,4.53,4.46,1.22,4.2,2.29,0.139,1.24
AGTCAAAGTTCAGGACGAGGTAACGAAAAGCACG,0.0438,2.03,0.538,0.477,1.63,2.75,1.22,2.71,0.551,4.3,2.94,4.74,4.62,2.71,3.34,3.75,1.77,2.11
CGTCCAAGGTCAATGATAGGTCAGTGAAAGCATT,3.37,3.61,0.384,-0.272,6.66,5.17,1.58,6.7,1.7,5.31,4.99,7.81,7.06,3.55,6.04,4.03,2.44,2.61
TCTAGTTGGTCAAAGGTCAGACACTCGAAATGCG,3.43,5.86,1.03,0.417,4.36,4.74,1.67,6.17,3.82,4.53,4.51,6.12,5.15,1.57,6.68,3.09,1.49,1.89
CCTTACGGGTCACTGACAGTTTATAGCATTTGGA,3.68,3.57,0.77,0.36,2.21,4.38,0.495,4.35,1,3.9,3.2,5.31,4.77,2.11,5.48,2.74,0.505,1.42
ATATGTAGGTTAAGGGTCAGTCAGGTTGGTTCGC,7.48,7.77,4.77,2.22,3.78,4.14,2.03,4.53,2.65,3.51,3.81,4.01,3.14,1.4,4.19,2.78,1.68,2.75
TCTTGTCGATCAAAGGTTAAGAAAGCCGAAGCCT,1.37,2.3,-0.0137,0.486,0.668,1.62,-0.394,2.19,-0.0364,1.91,1.49,2.01,0.765,0.676,2.43,1.33,-0.0604,0.0763
GGCACGAGGGCAAAGTTGATAGCATCTGTCGACG,2.51,2.98,-0.61,-0.775,0.977,1.11,0.289,1.56,-0.644,2.54,1.26,2.26,1.99,2.39,2.19,1.33,-0.552,1.29
AGTCAAAGTTCTGGACGAGGTAACGTAAAGCACG,-0.983,0.272,0.288,0.0438,-0.146,-0.238,-0.479,0.0945,0.0553,0.168,-0.148,0.171,0.32,-0.639,0.0678,1.41,0.761,-0.322
ACTCGGAGGACAAAAGTCAGAGCTACGCCAGTGA,0.176,-0.114,-1.08,-0.828,0.0197,-0.626,-0.332,-0.564,-0.279,0.928,0.442,0.411,0.784,0.783,0.0563,0.186,-0.517,-0.631
